Tested on: PPARa:RXRa (NR concentration 270 nM, RXRa partner concentration 90 nM)
Experiment: PBM binding z-score (relative to random genomic background probes); higher = stronger binding; sequences stand for … in GC…GCGATTGACAGCGTAGAATGAAGG
Method in brief: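 On custom Agilent 4×180K arrays, double-stranded probes with 34-nt variable regions carried direct-repeat seeds, single-nucleotide variants, half-site ablations or random human genomic background. Ligand-free nuclear receptor dimers were applied for 1 h, and binding was read with antibodies against each partner (one per run). Binding z-scores come from regression-normalized fluorescence, with the random background probes as reference.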

| Sequence | PBM binding z-score |
| --- | --- |
| TCAGACAGGTGAAGGTAACCCAGGTACGCAGTCG | 1.45 |
| CCTTACGGGTCAAGGTTATAACACGGGTGGTACG | 5.22 |
| CAAACTAGGTCACGAAGGGTCAAAGTCGAATGAC | 6.41 |
| GGAACGAGGGCAAAGTCGATAGCATCTGTCGACG | 1.74 |
| TGAATGAGGTTATAAGAACAGGGAACGTTGCAAA | 2.32 |
| CCTAGCAGGCCAGGGTCACTAAAGCATTTCGCTT | 3.06 |
| ATCGAAAGGTCGAGGTGAATATAGAGAAAGGGAA | 4.65 |
| GCATATAGGTAATACAAGGTGAAAGTGCGATTGT | 2.26 |
| AATACAGGGTCACTAGGCCATAGTAGGTACGAAT | 6.01 |
| GCTTCTAGGTCAACTGATGGTCAGCTAAAGCTCG | 4.69 |
| TCATATAGGTAAATGCTAGGTGACAGTCCGATCT | 1.12 |
| CCTACTGGGCCATTCAGAGGTCATTCATCATATG | 3.72 |
| TCATATAGTTAAAGGTGAAAGTCGAACGATATGA | 2.69 |
| CCTTACGGGTCACGGACAGGTTATAGCATTTGGA | 6.01 |
| CCGACTGGGGCATAAGGTTACGATAAGCCAGCCC | 2.41 |
| GCTAGCAGGCCATTTGGCTCACTCAATGACGGGC | -0.645 |
| CCTACTGGGCCAAAGTTCATTGATTCCAATGCTC | 5.47 |
| ACAGACCGGTGAGTGAAGGTAACTCAGCTGGACG | -0.708 |
| TCTGCTAGGTCAACGACGGTCAGCTAATCTGCTA | 3.28 |
| ACTAGTTGGTCAGTTGAGGTCACACACAATTCGG | 4.12 |

| Sequence | PBM binding z-score |
| --- | --- |
| ACTTACGGGTCAACGAGGTTAGAGCACGCGTATA | 5.57 |
| TTACCAAGGTGAGCTAAGGTCGTTGATCCAACTC | 1.66 |
| CGAACGAGGGCATGAGTTGATAGCCAATGCCGAT | 1.33 |
| ATCTCTAGGTAAAAGTTCAGTGGATCCCGAGGAT | 4.09 |
| GCTGCTAGTTCAGGTTGGTCAGCTAACGGGTACG | -0.285 |
| TCATATCGGTAAATGCTAGGTGAAAGTCCGATCT | 0.778 |
| ATGGAAAGGTCGAGGTGAGTATAGAGAAAGGGAA | 4.69 |
| CGAACTAGGTAATTGACAGGACAGTGAATAGTAA | 0.979 |
| TAGCCCAGGTCATGCGGGCCAGTATAGTGTCGGC | 3.8 |
| CCTACTGGGCCATCATGTCATTGATATCAACGTT | 0.932 |
| TATACAGGCTCAAAGGCCAGAGTACGAATGTCGA | 0.221 |
| ATCTCTAGGTAAAGCTAGTTCAGTGAATGCAAAT | 0.456 |
| ATCTCTAGGTAAACATAGTTCAGTGAATGCAAAT | 0.819 |
| CCAGACAGGTGAGAAGGTATCTCAGCCTCGATTA | 0.0664 |
| ATCGAGAGGTCGAAGGTGAGTATACCCACCCGAA | 4.07 |
| CCTACTGGACCAAAGGTCATTGATTCCAATGCTC | 6.24 |
| CGTCCAAGGTCAGCAGGCCAGTGAAAGCGACGTG | 4.69 |
| AGAATGACGTTACCAAAGATCAGGGAAACGCTTG | -0.289 |
| TCTGGGAGGACACGAAGGTCAGAGCTTTCCAGAG | 1.81 |
| ATACCAAGGTGATCGTGAGGTCGTTGTTACTAAC | 1.47 |

— the supplement of paper PMC6555819
